# Compounds with a hit are over-represented: about 10% of the library has one in this group of screens.
# Lamin A splicing – LMNA splicing modulation; HeLa LMNA splicing GFP/RFP minigene ratio, 48 h; Potency, µM (titrated, usually from 46.1 µM), for the others: at the top dose ratio change, negative = inhibition, actives largely listed as inhibitors; hit rate 0.01% among 200,000; active = well fitted inhibition curve with a large enough effect in the signal ratio, with a control signal flat, not every such curve was filed as active; inconclusive = small, poorly fitted or top-dose-only effect, or effect the other way, or a change in a side signal; the % refers to the signal ratio; note: potency is the fitted concentration of half-maximal effect
#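 S3 HeLa stable clones carrying a lamin A-EGFP splicing minigene plus DsRed2 were seeded at 600 cells/well in Opti-MEM with 2% FBS, pin-dosed and incubated 48 h at 37°C. Acumen cytometry (488 nm) gave the GFP/RFP total-intensity ratio.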
# HPGD inh – inhibitors of human 15-hydroxyprostaglandin dehydrogenase (HPGD). P15428. purified HPGD, NADH fluorescence kinetic, PGE2 substrate. Potency, µM, inactives show top-dose activity change, negative = inhibition, actives largely listed as inhibitors. hit rate 4.3% among 150,000; note: potency is the fitted concentration of half-maximal effect
#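 NADH formation kinetics: reaction with 30 uM PGE2 and 1 mM NAD+ (final), 20 nM enzyme, Tris-HCl pH 8 with Tween 20, after 15 min compound preincubation at room temperature. Fluorescence change, last versus first of five reads.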
# PNC assembly inh – perinucleolar compartment assembly inhibition | PC3M PTB-GFP, PNC prevalence imaging, 16 h; hits give low values | activity change (PNC), negative = inhibition, % at 10 µM | AID 2417 | hit rate 3.1% among 140,000;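 active = readout at or below -70, meaning at least 70% loss of cells showing the perinucleolar compartment, a nuclear body marking cancer cells; inconclusive = readout between -30 and a set limit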;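 note: plate controls were DMSO wells for no effect and camptothecin positive control wells for full effect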
#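 PC3M cells stably expressing PTB-GFP, 750–1000 cells/well, treated 16 h at 37 °C with compound (23 nl of library stock), in duplicate. After paraformaldehyde fixation and Hoechst stain, imaged at 20x; PNC prevalence scored by image analysis.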
# ALDH1A1 inh – ALDH1A1 (human) enzyme inhibition; P00352; Purified ALDH1A1, NADH fluorescence, propionaldehyde substrate; Potency, µM (series often up to 75.3 µM), without a hit: at the highest dose activity, negative = inhibition, actives largely listed as inhibitors; hit rate 7.3% among 220,000; AID 1030;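 note: potency is the fitted concentration of half-maximal effect; plate controls were no enzyme wells and a reference inhibitor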
# ALOX12 inhib – inhibitors of human 12-lipoxygenase (ALOX12); P18054; purified 12-hLO, xylenol orange hydroperoxide absorbance; Potency, µM (top dose mostly 57.1 µM), for inactives: at the top dose activity change, negative = inhibition, usual class: inhibitors; hit rate 0.12% among 150,000; active = well fitted inhibition curve with a large enough effect; inconclusive = small, poorly fitted or top-dose-only effect; note: potency is the fitted concentration of half-maximal effect; nearly all actives have a fitted effect of over 55% in size
# Target sequence (P18054 whole entry, looked up): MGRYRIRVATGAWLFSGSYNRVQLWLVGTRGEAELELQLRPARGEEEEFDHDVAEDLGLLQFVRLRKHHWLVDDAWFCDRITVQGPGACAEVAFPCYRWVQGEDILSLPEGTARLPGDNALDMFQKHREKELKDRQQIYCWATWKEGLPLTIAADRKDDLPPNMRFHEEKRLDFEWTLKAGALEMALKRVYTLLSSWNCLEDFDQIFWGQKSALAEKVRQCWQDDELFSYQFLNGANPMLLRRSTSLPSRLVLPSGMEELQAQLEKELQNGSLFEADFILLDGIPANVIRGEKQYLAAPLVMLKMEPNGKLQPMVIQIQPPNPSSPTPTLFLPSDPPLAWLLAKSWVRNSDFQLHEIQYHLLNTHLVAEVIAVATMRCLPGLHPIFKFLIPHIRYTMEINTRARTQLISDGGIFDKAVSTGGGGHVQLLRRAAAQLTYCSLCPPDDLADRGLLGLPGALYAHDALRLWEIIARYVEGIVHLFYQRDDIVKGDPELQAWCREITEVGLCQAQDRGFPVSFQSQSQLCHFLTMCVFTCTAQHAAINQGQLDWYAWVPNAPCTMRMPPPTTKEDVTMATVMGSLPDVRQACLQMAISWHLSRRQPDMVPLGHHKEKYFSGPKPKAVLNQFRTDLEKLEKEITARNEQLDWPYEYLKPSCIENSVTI
#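 Hydroperoxide formation by human 12-lipoxygenase from 40 uM arachidonic acid was followed colorimetrically via ferric-xylenol orange complex, using the 573/405 nm absorbance ratio. Enzyme concentration was 150 nM, with 30 min reaction at room temperature.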
# The depositor's hits bear a star; ? = inconclusive; . = not tested or not shown; [ ] = another dose, or the depositor's remark. Unless noted, calls come from the whole dose curve; as a rule, active = well fitted inhibition curve with a large enough effect (not every such curve was filed as active); inconclusive = small, poorly fitted or top-dose-only effect, or another doubt; inactive = no such curve, though single readings can be large or run the other way. Unless noted, % is set by controls: 0 for no effect and ±100 for the full control effect.
SMILES,Lamin A splicing,HPGD inh,PNC assembly inh,ALDH1A1 inh,ALOX12 inhib
O=C(NNC1=NCCC1)c1cccc(S(=O)(=O)N2CCCC2)c1,5%,-10%,-107*,8%,0%
Cc1ccc(-c2nc(=S)c3c(n2Cc2ccco2)CCCC3)cc1,-13%,-23%,-129*,13µM*,?
S=c1[nH]nc(-c2ccco2)n1C1CCCCC1,-1%,?,-85*,?,2%
NC1=NC(=Nc2cccc(S(N)(=O)=O)c2)c2ccccc21,.,.,.,3%,.
CCOc1ccc(NC(=S)/C(=C(\[O-])c2ccc(C)c([N+](=O)[O-])c2)[n+]2ccccc2)cc1,-1%,?,?,11µM*,-6%
COC(=O)COc1ccc(-n2cnnn2)cc1,13%[46 µM],.,.,-3%,.
COc1cccc(OC)c1C(=O)NC(=S)Nc1cc(-c2nc3ccccc3[nH]2)ccc1Cl,-16%,-18%,5,22µM*,0%
COC(=O)c1ccc(NC(=S)NNC(=O)c2ccccc2)cc1,.,.,.,8.9µM*,.
O=C(Nc1ccc2c(c1)OCCO2)C1CCN(C(=O)c2ccccc2)CC1,3%,-4%,-105*,14µM*,5%
O=C(O)c1ccc(NC(=S)NC2CCCCC2)cc1,-11%,-12%,15,-8%,-1%
COc1ccccc1NC(C#N)c1ccccc1OCc1ccccc1 (stereo unspecified),-13%,-10%,-9,18µM*,-2%
Cc1cccc(C2N3CC4(C(C)C)CN2CC(C(C)C)(C3)C4=O)c1 (stereo unspecified),-18%[46 µM],.,.,.,.
CCN(c1cccc(C)c1)S(=O)(=O)c1ccc2c(c1)CCN2C(C)=O,?,-13%,29,8%,-5%
O=C(NCCc1ccccc1)c1cc(Sc2cccc(Cl)c2)nc2ccccc12,2%[46 µM],.,.,.,.
CCC(Oc1ccccc1)C(=O)Nc1ccc2oc(-c3ccc(OC)cc3)nc2c1 (stereo unspecified),-5%[46 µM],.,.,.,.
CC(C)CCn1c(SCCc2ccccc2)nc2c1c(=O)[nH]c(=O)n2C,14%,?,34,6.3µM*,-2%
CCOC(=O)c1c(NC(=O)/C=C/C(=O)O)sc(C)c1-c1ccc(C(C)(C)C)cc1,-7%[46 µM],.,.,28µM*,.
Cc1onc(-c2ccccc2Cl)c1C(=O)OCN1C(=O)c2ccccc2C1=O,-7%,11µM*,14,-1%,-6%
CCCNC(=O)c1c(C)cc(=O)oc1C,1%,-11%,?,-1%,-2%
CC(=O)OC[C@@H]1O[C@@H](O/N=C2/C[C@@H](O)[C@@H](O)[C@@H]3[C@@H]4C(=O)N([C@@H](C)c5ccccc5)C(=O)[C@H]4CC[C@H]23)[C@H](OC(C)=O)[C@H](OC(C)=O)[C@@H]1OC(C)=O,.,.,.,6%[13.5 µM],.
O=c1c2ccccc2oc2nc(-c3cccs3)n(CCc3ccccc3)c(=O)c12,-4%,-9%,19,16%,-5%
CCOC(=O)c1ccc2nc(NC(C)=O)sc2c1,.,.,.,-13%,.
Cc1cc(C)c(S(=O)(=O)NCCS(=O)(=O)N2CCN(c3ccccc3)CC2)c(C)c1,-13%[46 µM],.,.,.,.
CN(C)c1ccc(-c2nccc(NCCN3CCOCC3)n2)cc1,?,?,.,?,-2%
CC(C)COc1ccc(CSCCNC(=S)Nc2ccccc2)cc1,?,-13%,56,-12%,28µM*
SMILES,Lamin A splicing,HPGD inh,PNC assembly inh,ALDH1A1 inh,ALOX12 inhib
C=CC[C@@H]1C=C[C@H](O/N=C(\C)CCN2CCc3nc(CC)c(CC)cc3C2)[C@H](CO)O1,.,.,.,10%[13.5 µM],.
CN=C(c1ccco1)n1c(=S)nc(-c2ccco2)n(C)c1=S,16%,?,-16,10µM*,-15%
O=C(CSc1n[nH]c(-c2ccccc2)n1)Nc1ccc(N2CCOCC2)cc1,-8%[46 µM],.,.,22µM*,.
CCCC(=O)OCCNc1cc(SCCC(=O)OC)c2nonc2c1[N+](=O)[O-],?,28µM*,-12,10µM*,-11%
Cc1c(C)c2c(c(C)c1O)CCC(C)(COc1ccc(Cc3sc(=O)[nH]c3O)cc1)O2 (stereo unspecified),.,-8%,.,8%,-12%[0.00818 µM]
CCOc1cc(C(=O)Nc2ccc3c(c2)OCO3)ccc1OCCOc1ccccc1Cl,?,-11%,-87*,-2%,-7%
CCc1cc[n+](/C(C(=S)Nc2cccc(C)c2)=C(/[O-])c2ccc(C)c([N+](=O)[O-])c2)cc1,-5%,-20%,?,?,-8%
O=C(NCCc1c[nH]c2ccccc12)c1cnccn1,.,.,.,5%,.
Cc1ccc(N(CC(=O)N2CC(=O)Nc3ccccc32)S(=O)(=O)c2ccc3c(c2)OCCO3)cc1,-1%,-14%,-100*,?,-5%
COc1ccc(-n2c(CCc3ccccc3)nnc2SCC(=O)NCc2ccccc2)cc1,5%,-14%,-108*,?,-7%
COc1ccc(Sc2ccc(/C=C3\C(=O)NN(c4ccccc4)C3=O)o2)cc1,7%,16µM*,39,?,?
COC(=O)/C=C/c1oc2ccccc2c1C,-20%[46 µM],.,.,6%,.
CC(C)(C)c1ccc(C(=O)CSc2nc3ccccc3c(=O)[nH]2)cc1,2%,-15%,-4,?,-5%
Cc1ccc(NC(=O)CN2C=NS(=O)(=O)c3ccccc32)cc1,6%[46 µM],.,.,.,.
Cc1nc(N)sc1-c1csc(Nc2ccccn2)n1,12%,-8%,9,?,-14%
CCOC(=O)c1c(C)oc2c1c(CN1CCN(C(=O)OCC)CC1)c(O)c1ccccc12,?,-15%,49,1.6µM*,-20%
CCC1C(=O)N=C(SCC(=O)Nc2ccc(C(=O)OC)cc2)NC1=O (stereo unspecified),8%,14µM*,29,3%,2%
CCn1c2ccccc2c2cc(/C=N/O)ccc21,4%[46 µM],.,.,-1%,.
O=C(OC(C(=O)NC1CCCCC1)c1ccccc1)c1ccco1 (stereo unspecified),-13%,?,?,?,16%
COc1ccc(COc2ccccc2C(=O)NCc2ccccc2)cc1F,?,16µM*,16,?,-2%
CCOc1c(CC2C(=O)Nc3ccc(Br)cc32)cccc1OC (stereo unspecified),-3%[46 µM],.,.,.,.
CC(C)NC(=O)C1CCN(C2CCN(Cc3ccc4cccc(F)c4n3)CC2)CC1,?,.,.,-10%,.
N#Cc1cc2c(OCC(O)CN3CCN(C(c4ccccc4)c4ccccc4)CC3)cccc2[nH]1 (stereo unspecified),.,.,.,0%,.
O=S(=O)(c1ccccc1F)N1CCN(C(=S)NCc2ccccc2)CC1,.,.,.,16µM*,.
O=C(NCCCN1CCN(c2ccccc2F)CC1)C1COc2ccccc2C1 (stereo unspecified),-18%[46 µM],.,.,.,.
CCc1ccc(NC(=O)c2ccc(OC)c([N+](=O)[O-])c2)cc1,?,-19%,-4,11µM*,-7%
O=C(Nc1nnc(SCc2ccc(F)cc2)s1)C1CC(=O)N(c2ccc3c(c2)OCCO3)C1 (stereo unspecified),-18%,?,?,-12%,1%

# From PubChem
